Test results taken from the supplement of paper PMC4371806.
In all, about 1,600 compounds were measured (“plate-normalized OD600 growth (mean of duplicates)”: median about 0.31, lowest 2% from about 0.23 on). For the sample, the lowest values were picked, then their nearest neighbours and some compounds at random.

System: Escherichia coli BW25113
Test: plate-normalized OD600 growth (mean of duplicates) (OD600 (normalized)); higher = more growth (less inhibition)
Conditions: 10 µM
Experimental: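 E. coli BW25113 in LB (100 µl, 96-well, no shaking) was exposed to 10 µM of each compound (here the ChemBridge subset of a ~30,000-member library) and grown at 37°C for 24 h or 15°C for 48 h, in duplicate. Growth was read as OD600 and the duplicate ODs were normalized across screening plates to correct plate-to-plate variation.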

Compound | plate-normalized OD600 growth (temperature: 15°C, 48 h) | plate-normalized OD600 growth (temperature: 37°C, 24 h)
OCCN1CCN(Cc2ccc(F)c(F)c2)CC1 | 0.247 | 0.612
Oc1cccc(CN2CCN(c3ccc(F)cc3)CC2)c1 | 0.222 | 0.646
COc1ccccc1N1CCN(Cc2ccc(N(C)C)cc2)CC1 | 0.234 | 0.615
O=c1cccc2n1C[C@H]1C[C@H]2CN(Cc2cccc(Cl)c2Cl)C1 | 0.28 | 0.659
O=c1cccc2n1C[C@H]1C[C@H]2CN(Cc2c(Cl)cccc2Cl)C1 | 0.284 | 0.625
CN1C(=O)N(C)C(=O)C(CCc2ccncc2)(CCc2ccncc2)C1=O | 0.266 | 0.631
CCOc1cc(/C=C/[N+](=O)[O-])ccc1O | 0.209 | 0.585
Cc1[nH]c2ccccc2c1CCCNC1CCCCC1 | 0.264 | 0.644
COC1CCCCC1NC1CCCCC1 (stereo not given) | 0.234 | 0.614
Clc1cccc(N2CCN(Cc3ccc4c(c3)OCO4)CC2)c1 | 0.275 | 0.647
Cc1ccccc1-n1c(/C=C/c2ccccc2[N+](=O)[O-])nc2ccccc2c1=O | 0.239 | 0.651
Cc1cccc(CN2CCN(c3ccccc3)CC2)c1 | 0.223 | 0.663
COc1cccc(CN2CCN(c3cccc(Cl)c3)CC2)c1 | 0.26 | 0.623
Fc1ccc(N2CCN(CCc3ccccc3)CC2)cc1 | 0.24 | 0.615
COc1cc(CN2C[C@@H]3C[C@@H](C2)c2cccc(=O)n2C3)cc(I)c1O | 0.263 | 0.634
CCC(N)C(=O)c1ccc(Br)cc1 (stereo not given) | 0.219 | 0.624
CCN1CCN(Cc2ccc(OC)c(C)c2)CC1 | 0.261 | 0.606
Cc1ccc2c(c1)C1CN(C)CCC1N2 (stereo not given) | 0.227 | 0.61
Cc1ccc(-c2nc3ccccc3c(=O)n2-c2cccc(O)c2)cc1 | 0.247 | 0.61
COc1ccc(CN2C(=O)CC(=O)NC2=O)cc1 | 0.265 | 0.633
CN1C(=O)C(C2(C#N)CCCCC2)C(=O)N(C)C1=O | 0.264 | 0.635
Cc1cccc(C)c1-n1nnnc1C1(Nc2cccc(O)c2)CCCCC1 | 0.252 | 0.643
Cc1ccccc1CN1CCN(c2ccc([N+](=O)[O-])cc2)CC1 | 0.23 | 0.605
COc1cc(Cc2ccc(N)c(OC)c2)ccc1N | 0.255 | 0.625
COc1cccc(CN2CCN(c3ccccc3)CC2)c1 | 0.252 | 0.608
COc1ccc(N2CCN(Cc3ccc(N(C)C)cc3)CC2)cc1 | 0.271 | 0.65
Nc1ccc(Oc2ccc(N)cc2)cc1 | 0.168 | 0.608
Fc1ccc(CN2CCN(c3cccc(Cl)c3)CC2)c(F)c1 | 0.253 | 0.623
COc1ccc(Br)cc1CN1CCN(C)CC1 | 0.26 | 0.617
Oc1cccc(CN2CCN(c3ccccc3Cl)CC2)c1 | 0.26 | 0.611
